# Sampled rows, rich in hits. Any-hit rate of the full collection: about 1.1%.
# Menin MLL FP TR: inhibitors of human menin-MLL interaction, mutant MLL peptide; Potency, µM (titrated, usually from 61.6 µM), for inactives: at the highest dose FP activity change, negative = inhibition, actives largely listed as inhibitors; Menin + Texas Red MLL mutant peptide, fluorescence polarization; hit rate 0.23% among 270,000; active means well fitted inhibition curve with a large enough effect in the polarisation, with a control signal flat, not every such curve was filed as active; inconclusive means small, poorly fitted or top-dose-only effect, or effect the other way, or a change in a side signal; inactive means no such curve, though single readings can be large or run the other way; the % refers to the polarisation; further: potency means the concentration at half of the fitted maximal effect; % of control where 0% means no effect
# KCNH2 3.1 inh: KCNH2 3.1 (human) potassium channel inhibition; hit rate 0.95% among 340,000; U2OS KCNH2 3.1, thallium flux FluxOr; active compounds read low; activity change, % (tested at about 1.8 µM);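 active means maximum activity change below -70%; inconclusive means maximum activity change from -70% to -50%; inactive means maximum activity change above -50%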;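 further: thallium influx rate constant from kinetic fluorescence after stimulation buffer; on the % scale 0 is the no-effect control and ±100 the full control effect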
#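 Normalized rate constant (relative to positive and negative DMSO controls) derived from a 2 min kinetic fluorescence read after stimulation; U2OS cells expressing the 3.1 isoform via virus at 1.77 x 10^8 /mL.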
# hERG WT inh: blocks the wildtype human KCNH2 potassium channel | Q12809 | U2OS, BacMam KCNH2, thallium flux FluxOr; active compounds read low | activity change, % at 1.84 µM | hit rate 0.37% among 340,000 | AID 720551;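 active means maximum activity change below -70%; inconclusive means maximum activity change between -70% and -50%; inactive means maximum activity change above -50%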; further: on the % scale 0 is the no-effect control and ±100 the full control effect
#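 U2OS cells transduced with wild-type KCNH2 virus are loaded with FluxOr dye for 45 min, and thallium flux is measured in kinetic reads before and after stimulation buffer. Rate constants are normalized to DMSO controls.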
# CXXC DNA block: MLL CXXC-DNA interaction inhibition; Q03164; MLL-CXXC / FITC-HOXA9 DNA fluorescence polarization; Potency, µM (doses to about 115 µM), without a hit: top-dose activity change, negative = inhibition, hits mostly inhibitors; hit rate 0.037% among 290,000; active means well fitted inhibition curve with a large enough effect in the polarisation, with a control signal flat, not every such curve was filed as active; inconclusive means small, poorly fitted or top-dose-only effect, or effect the other way, or a change in a side signal; inactive means no such curve, though single readings can be large or run the other way; the % refers to the polarisation; further: potency means the concentration at half of the fitted maximal effect
# Target sequence (Q03164 whole entry, looked up): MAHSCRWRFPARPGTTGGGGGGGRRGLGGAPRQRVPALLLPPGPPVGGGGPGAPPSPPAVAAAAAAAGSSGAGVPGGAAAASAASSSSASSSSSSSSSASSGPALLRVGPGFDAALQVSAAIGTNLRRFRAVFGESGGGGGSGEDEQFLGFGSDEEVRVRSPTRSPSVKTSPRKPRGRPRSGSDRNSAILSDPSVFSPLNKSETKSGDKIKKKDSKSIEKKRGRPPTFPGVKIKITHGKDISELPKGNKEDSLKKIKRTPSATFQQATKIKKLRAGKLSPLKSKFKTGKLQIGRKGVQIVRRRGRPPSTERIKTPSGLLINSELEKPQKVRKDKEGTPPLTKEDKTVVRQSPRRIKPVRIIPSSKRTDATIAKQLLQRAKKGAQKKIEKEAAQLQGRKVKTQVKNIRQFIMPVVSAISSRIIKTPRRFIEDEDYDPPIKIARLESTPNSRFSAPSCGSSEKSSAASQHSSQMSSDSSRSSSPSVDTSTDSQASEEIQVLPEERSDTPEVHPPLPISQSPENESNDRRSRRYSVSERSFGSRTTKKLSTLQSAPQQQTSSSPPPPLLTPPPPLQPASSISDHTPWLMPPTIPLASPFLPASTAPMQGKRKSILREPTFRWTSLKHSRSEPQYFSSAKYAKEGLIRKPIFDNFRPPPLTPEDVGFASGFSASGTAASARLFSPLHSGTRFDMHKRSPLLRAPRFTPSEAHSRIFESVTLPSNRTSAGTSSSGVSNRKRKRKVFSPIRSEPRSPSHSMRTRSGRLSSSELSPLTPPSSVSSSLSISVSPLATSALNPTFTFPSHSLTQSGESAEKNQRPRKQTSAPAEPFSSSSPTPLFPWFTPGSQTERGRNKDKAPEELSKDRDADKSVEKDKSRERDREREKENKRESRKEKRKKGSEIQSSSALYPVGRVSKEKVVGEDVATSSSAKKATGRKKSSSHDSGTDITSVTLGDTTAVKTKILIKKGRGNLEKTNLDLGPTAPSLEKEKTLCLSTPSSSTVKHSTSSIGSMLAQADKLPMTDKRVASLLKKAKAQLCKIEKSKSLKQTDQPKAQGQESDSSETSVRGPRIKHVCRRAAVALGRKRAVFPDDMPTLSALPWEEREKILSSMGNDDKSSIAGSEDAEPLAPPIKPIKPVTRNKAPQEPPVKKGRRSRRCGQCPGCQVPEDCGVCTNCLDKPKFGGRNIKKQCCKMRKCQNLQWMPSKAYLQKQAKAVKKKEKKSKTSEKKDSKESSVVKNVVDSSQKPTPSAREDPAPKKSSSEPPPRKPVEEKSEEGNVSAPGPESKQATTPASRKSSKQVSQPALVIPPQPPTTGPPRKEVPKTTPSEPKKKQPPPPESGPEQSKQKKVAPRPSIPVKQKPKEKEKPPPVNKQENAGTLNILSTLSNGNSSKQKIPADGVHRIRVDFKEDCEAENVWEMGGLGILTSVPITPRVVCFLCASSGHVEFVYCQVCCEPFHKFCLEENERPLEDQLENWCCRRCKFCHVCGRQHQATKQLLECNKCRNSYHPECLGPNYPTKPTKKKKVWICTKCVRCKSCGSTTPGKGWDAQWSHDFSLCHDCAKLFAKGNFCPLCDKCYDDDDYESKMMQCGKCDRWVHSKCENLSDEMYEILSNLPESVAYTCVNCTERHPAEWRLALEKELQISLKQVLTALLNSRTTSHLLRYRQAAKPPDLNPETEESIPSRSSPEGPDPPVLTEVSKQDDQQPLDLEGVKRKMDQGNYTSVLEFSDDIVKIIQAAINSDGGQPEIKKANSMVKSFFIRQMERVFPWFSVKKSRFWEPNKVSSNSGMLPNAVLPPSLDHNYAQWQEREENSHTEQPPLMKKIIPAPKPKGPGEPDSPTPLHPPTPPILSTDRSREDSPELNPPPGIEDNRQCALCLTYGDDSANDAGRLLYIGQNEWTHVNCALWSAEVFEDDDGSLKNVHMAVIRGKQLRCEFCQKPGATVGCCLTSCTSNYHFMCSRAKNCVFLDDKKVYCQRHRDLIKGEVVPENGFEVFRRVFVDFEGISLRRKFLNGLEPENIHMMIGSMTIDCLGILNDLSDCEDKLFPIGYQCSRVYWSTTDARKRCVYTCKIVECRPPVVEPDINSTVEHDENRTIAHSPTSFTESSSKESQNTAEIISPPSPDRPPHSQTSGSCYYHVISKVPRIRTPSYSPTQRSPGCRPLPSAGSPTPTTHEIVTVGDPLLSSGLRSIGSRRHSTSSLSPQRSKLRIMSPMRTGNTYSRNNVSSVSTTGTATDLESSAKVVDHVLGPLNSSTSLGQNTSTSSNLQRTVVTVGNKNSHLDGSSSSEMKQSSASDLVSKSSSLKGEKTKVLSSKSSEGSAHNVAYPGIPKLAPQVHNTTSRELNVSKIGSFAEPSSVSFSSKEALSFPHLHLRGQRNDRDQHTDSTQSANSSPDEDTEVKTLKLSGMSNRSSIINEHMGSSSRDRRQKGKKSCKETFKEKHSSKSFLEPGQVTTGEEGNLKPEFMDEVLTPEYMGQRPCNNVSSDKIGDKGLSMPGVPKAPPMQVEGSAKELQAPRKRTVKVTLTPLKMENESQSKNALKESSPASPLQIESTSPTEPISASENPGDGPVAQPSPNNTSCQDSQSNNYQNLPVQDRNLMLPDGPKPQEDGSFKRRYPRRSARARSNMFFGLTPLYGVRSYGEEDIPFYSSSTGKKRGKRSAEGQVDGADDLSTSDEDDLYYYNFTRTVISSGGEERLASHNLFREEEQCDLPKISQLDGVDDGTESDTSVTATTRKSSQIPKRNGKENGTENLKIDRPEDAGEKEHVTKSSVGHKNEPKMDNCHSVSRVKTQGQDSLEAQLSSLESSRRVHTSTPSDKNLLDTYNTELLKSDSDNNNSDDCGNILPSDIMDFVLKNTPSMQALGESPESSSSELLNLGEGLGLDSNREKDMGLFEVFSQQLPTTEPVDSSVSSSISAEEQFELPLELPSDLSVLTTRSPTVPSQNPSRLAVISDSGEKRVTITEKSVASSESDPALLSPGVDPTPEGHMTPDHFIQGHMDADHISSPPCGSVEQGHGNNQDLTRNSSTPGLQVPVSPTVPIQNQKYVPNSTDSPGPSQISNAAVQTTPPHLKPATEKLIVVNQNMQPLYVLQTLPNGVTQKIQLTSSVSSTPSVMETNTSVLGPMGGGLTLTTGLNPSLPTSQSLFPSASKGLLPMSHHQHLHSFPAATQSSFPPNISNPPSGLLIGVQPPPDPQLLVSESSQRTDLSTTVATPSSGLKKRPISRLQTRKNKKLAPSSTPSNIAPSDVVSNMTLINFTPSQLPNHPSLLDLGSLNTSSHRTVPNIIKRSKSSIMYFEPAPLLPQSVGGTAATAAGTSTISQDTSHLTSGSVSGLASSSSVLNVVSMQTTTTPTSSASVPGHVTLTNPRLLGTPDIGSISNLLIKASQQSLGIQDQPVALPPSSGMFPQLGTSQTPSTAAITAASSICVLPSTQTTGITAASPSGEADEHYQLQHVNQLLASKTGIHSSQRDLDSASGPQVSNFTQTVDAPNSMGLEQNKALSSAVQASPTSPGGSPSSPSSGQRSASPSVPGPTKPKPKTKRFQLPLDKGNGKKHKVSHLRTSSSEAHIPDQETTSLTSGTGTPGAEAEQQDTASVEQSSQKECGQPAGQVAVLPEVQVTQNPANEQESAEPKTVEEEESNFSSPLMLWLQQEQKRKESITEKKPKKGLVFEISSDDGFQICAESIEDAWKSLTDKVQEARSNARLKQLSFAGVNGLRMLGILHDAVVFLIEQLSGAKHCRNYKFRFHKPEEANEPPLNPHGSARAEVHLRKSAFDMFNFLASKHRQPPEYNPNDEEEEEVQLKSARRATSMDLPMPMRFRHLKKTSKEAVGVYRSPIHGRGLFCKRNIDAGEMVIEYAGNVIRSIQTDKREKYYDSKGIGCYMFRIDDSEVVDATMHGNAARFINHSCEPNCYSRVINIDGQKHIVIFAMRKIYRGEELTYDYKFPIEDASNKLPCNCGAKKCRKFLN
#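 Purified MLL-CXXC (added from a 7 uM solution) was preincubated 5 min at ambient with pinned compounds in 50 mM Tris-HCl pH 7.5, 50 mM NaCl, 1 mM DTT, 0.05% BSA. Fluorescein-labeled HOX-A9 DNA (50 nM solution) followed, 30 min, then polarization read.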
# Menin MLL FP FL: displaces fluorescein MLL peptide from human menin. 290,000 tested, under 10 active. AID 1766. FP activity change, % at 61.4 µM. Fluorescence polarization, fluorescein-MLL peptide displacement from menin; active means well fitted curve in the direction sought with a large enough effect in the polarisation, not every such curve was filed as active; inconclusive means small, poorly fitted or top-dose-only effect, or effect the other way, or a change in a side signal; inactive means no such curve, though single readings can be large or run the other way; the % refers to the polarisation; further: % of control where 0% means no effect
# Active calls of the source: *; u = inconclusive; x = not tested or not shown; [ ] = another dose, or the depositor's remark.
SMILES,Menin MLL FP TR,KCNH2 3.1 inh,hERG WT inh,CXXC DNA block,Menin MLL FP FL
COc1ccc(-c2[nH]ncc2CN2CCC(O)(c3ccc(Cl)cc3)CC2)cc1,x,-70*,1,1%,8
CC[N+](CC)(CC)CC(=O)Nc1ccc(SC(F)F)cc1,11%,2,-5,5%,2
O=C(CN1C(=O)CCC1=O)Nc1nc(-c2ccc3ccccc3c2)cs1,u,-1,-10,-4%,4
Cc1ccc(N2NC(=O)/C(=C/c3ccc(-c4ccc(Cl)c(C(=O)O)c4)o3)C2=O)cc1C,u,2,22,u,-2
O=c1c(Cc2c(F)cccc2Cl)c(O)ccn1CC1CCCO1 (stereo not drawn),4%,-6,-8,2%,0
Cc1ccc(CNC(=O)CN2CCC(C(N)=O)CC2)cc1,-7%,3,-5,-2%,-2
O=C1CCN(CCc2ccccc2)CCN1[C@H](CSc1ccccc1)c1ccccc1,0%,-101*,-134*,4%,4
CC(C)(C)[C@H]1COC(=O)[C@@H](Cc2ccc(F)cc2)CC/C=C/C[C@@H](CC(=O)N[C@H](CO)Cc2ccccc2)C(=O)N1,x,-18,25,x,x
CCN(CC)S(=O)(=O)c1ccc(N2CCN(CCOc3ccc(OC)cc3)CC2)nc1,-7%,-5,1,10%,6
Cc1nc2c(C)cccn2c1C(=O)c1ccccc1,-9%,-84*,-5,-2%,-2
Cc1ccc(S(=O)(=O)N2CCOCC2)cc1NC(=O)COC(=O)CNC(=O)c1ccccc1,-8%,-98*,6,7%,-1
Cc1cccc(N2CCN(C(=S)Nc3ccc4nc(N5CCOCC5)cc(C)c4c3)CC2C)c1 (stereo not drawn),-6%,-76*,-15,1%,-3
COc1ccc(O)c(-c2[nH]ncc2C(=O)c2cccc(C)c2)c1,-8%,-109*,26,u,1
CC1CCCC(C)N1CCCNC(=O)c1ccc2nc(N3CCOCC3)sc2c1 (stereo not drawn),-25%,-6,1,7%,0
CCn1c(/C(C#N)=N/O)nc2ccccc21,-6%,-81*,-115*,12%,0
COC(=O)CN1C(c2ccc(Cl)cc2)=Nc2ccc(Cl)cc2C1c1ccccc1 (stereo not drawn),-12%,-11,1,-11%,1
CC(N=Cc1cc([N+](=O)[O-])ccc1O)c1ccccc1 (stereo not drawn),5%,1,-170*,14%,-3
CCCN1CCC(=O)N([C@H](CO)c2ccccc2)CC1,4%,6,-3,-11%,0
CCOC(=O)C1CCN(S(=O)(=O)c2ccc3oc(=O)ccc3c2)CC1,x,6,40,-2%,x
CN(CC(=O)Nc1ccccc1Sc1ccccc1)Cc1nc2ccccc2c(=O)[nH]1,-7%,-22,-26,1%,-1
O=S1(=O)CC2N=C(N(Cc3ccc(F)cc3Cl)c3ccccc3F)SC2C1 (stereo not drawn),15%,-11,-90*,10%,1
COc1ccc(CCNC(=O)CSCc2ccc([N+](=O)[O-])cc2)cc1,-12%,6,2,3%,5
O=C(CN1CCCCC1)N/N=C/c1ccccc1OCc1ccccc1,-1%,-81*,2,5%,2
CCOC(=O)c1ccc2[nH]c3c(c2c1)CCCCC3=O,1%,-167*,27,8%,0
Cc1sc2ncnc(N3CCN(CCOc4ccc(Cl)cc4)CC3)c2c1C,-10%,-79*,-21,3%,11
Cc1cc(C)cc(-n2nnc(C(=O)NCc3ccccc3)c2N)c1,u,-16,-7,8%,1
